Test [1] is described as follows: optical density shifts of acrAB sulA E. coli – strain DRC41, OD650, 48 h, E. coli filamentation inducer project, primary screen (AID 1152).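 Further: E. coli MC1000 strain DRC41 lacking acrAB efflux pump and sulA.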 Particulars: higher = more signal, called active from +8 up or from −8 down.
Test [2] in a line: probe aLefty1 binding on compound microarray – biochemical, small-molecule microarray, 635/667 nm fluorescence, primary screen (AID 1153).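 Further: score merges spot fluorescence with signal-to-noise ratio from the scanned slide images.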 Particulars: higher = more signal.
Test [3] is described as follows: plasmodial surface anion channel blockers, osmotic lysis – cell-based, P. falciparum Indochina, OD700, 1 h, primary screen (AID 1154). The note with it: P. falciparum Indochina infected RBC osmotic lysis, higher = more signal, called active from +8 up or from −8 down.
Test [4] can be described thus: plasmodial surface anion channel blockers, osmotic lysis – cell-based, P. falciparum Indochina, OD700, 2 h, primary screen (AID 1155).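 Further: lysis reports solute entry through the parasite surface anion channel PSAC.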 Particulars: P. falciparum Indochina infected erythrocytes, higher = more signal, called active from +8 up or from −8 down.
Test [5] is described as follows: changes in parasitized red cell lysis, either direction – P. falciparum Indochina, OD700, 3 h, PSAC antagonist project, primary screen (AID 1156). Particulars: P. falciparum-infected erythrocytes, osmotic lysis, higher = more signal, called active from +8 up or from −8 down.
Test [6] in a line: plasmodial surface anion channel blockers, osmotic lysis – cell-based, P. falciparum Indochina, OD700, 18 h, primary screen (AID 1157). Particulars: P. falciparum Indochina infected erythrocytes, osmotic lysis OD700, 18 h; higher = more signal, called active from +8 up or from −8 down.
A short description of test [7]: S6 kinase pathway phospho-S6 level changes – cell-based, A549, cytoblot, luminescence, serum-stimulated, primary screen (AID 1158).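 Further: serum-stimulated A549 lung adenocarcinoma cells; signal is phosphorylated S6 detected by cytoblot immunostaining with HRP secondary.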 The note with it: 5 h, higher = more signal.
The target of test [8] is NADPH oxidase 2 (Homo sapiens) (UniProt P04839). The experiment in a line: compounds shifting NOX2 Amplex Red fluorescence – cell-based, HEK293-NOX2, PMA-stimulated, NOX inhibitor project, primary screen (AID 1159). Further: test concentration not given here. The note with it: 45 min, higher = more signal, called active from +8 up or from −8 down.
Test [9] deals with NADPH oxidase 4 (Homo sapiens) (UniProt Q9NPH5). The experiment in a line: compounds shifting NOX4 Amplex Red fluorescence – cell-based, HEK293-NOX4, tetracycline-induced, NOX inhibitor project, primary screen (AID 1160). Particulars: HEK293-NOX4, Amplex Red H2O2 fluorescence, 45 min; higher = more signal, called active from +8 up or from −8 down.
For test [10], the target named is NADPH oxidase 5 (Homo sapiens) (UniProt Q96PH1). The experiment in a line: compounds shifting NOX5 Amplex Red fluorescence – cell-based, HEK293-NOX5, NOX inhibitor project, primary screen (AID 1161). The note with it: HEK293-NOX5, ionomycin, 45 min, higher = more signal.
Test [11] can be described thus: compound effects on lung adenocarcinoma cell viability – A549, calcein-AM fluorescence, 48 h, basal, profiling panel (AID 1162). Further: test concentration not given here. The note with it: higher = more signal.
A short description of test [12]: compound effects on differentiated 3T3-L1 adipocyte viability – cell-based, 3T3-L1 adipocytes, calcein-AM fluorescence, 48 h, basal, profiling panel (AID 1163). Further: test concentration not given here. The note with it: 3T3-L1 adipocytes viability, higher = more signal.
Test [13] can be described thus: compound effects on hepatocellular carcinoma cell viability – HepG2, calcein-AM fluorescence, 48 h, basal, profiling panel (AID 1164). Further: test concentration not given here. The note with it: higher = more signal.
Test [14] is described as follows: compound effects on multiple myeloma cell viability – MM1S, calcein-AM fluorescence, 48 h, basal, profiling panel (AID 1165).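 Further: viability of MM1S multiple myeloma cells under basal unstimulated conditions; test concentration not given here.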 The note with it: higher = more signal.
Test [15] can be described thus: calcein-AM signal in unstimulated myeloma cells – cell-based, calcein-AM fluorescence, 48 h, PK04 Diversity Set, profiling panel (AID 1166).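 Further: cells grown under basal conditions without added stimulus; test concentration not given here.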 Particulars: RPMI8226 myeloma viability, higher = more signal.
Test [16] is described as follows: JC-1 mitochondrial signal, unstimulated HepG2 cells – cell-based, JC-1 fluorescence, 24 h, 100 nL compound, profiling panel (AID 1167). Further: test concentration not given here. The note with it: HepG2 mitochondrial potential, higher = more signal.
Test [17] is described as follows: JC-1 mitochondrial signal, unstimulated adipocytes – cell-based, JC-1 fluorescence, 3T3-L1 adipocytes, 24 h, 100 nL compound, profiling panel (AID 1168). Further: test concentration not given here. Particulars: JC-1 mitochondrial fluorescence, higher = more signal, called active from +8 up or from −8 down.
Test [18] can be described thus: JC-1 mitochondrial signal, unstimulated myeloma cells – cell-based, JC-1 fluorescence, RPMI8226, 24 h, 100 nL compound, profiling panel (AID 1169). Further: test concentration not given here. The note with it: JC-1 mitochondrial potential fluorescence, higher = more signal.
Test [19] is described as follows: JC-1 mitochondrial signal, unstimulated MM1S myeloma – cell-based, JC-1 fluorescence, 24 h, 100 nL compound, profiling panel (AID 1170). Further: test concentration not given here. Particulars: MM1S mitochondrial potential, higher = more signal.
Test [20] is described as follows: resazurin metabolic signal in A549 cells – cell-based, resazurin fluorescence, 24 h, PK04 Diversity Set, profiling panel (AID 1171). Further: test concentration not given here. The note with it: A549 viability, higher = more signal, called active from +8 up or from −8 down.

SMILES strings stand for the structures. The source made the active and inactive calls.

Sequence of NADPH oxidase 2 (Homo sapiens) (P04839 whole entry, looked up): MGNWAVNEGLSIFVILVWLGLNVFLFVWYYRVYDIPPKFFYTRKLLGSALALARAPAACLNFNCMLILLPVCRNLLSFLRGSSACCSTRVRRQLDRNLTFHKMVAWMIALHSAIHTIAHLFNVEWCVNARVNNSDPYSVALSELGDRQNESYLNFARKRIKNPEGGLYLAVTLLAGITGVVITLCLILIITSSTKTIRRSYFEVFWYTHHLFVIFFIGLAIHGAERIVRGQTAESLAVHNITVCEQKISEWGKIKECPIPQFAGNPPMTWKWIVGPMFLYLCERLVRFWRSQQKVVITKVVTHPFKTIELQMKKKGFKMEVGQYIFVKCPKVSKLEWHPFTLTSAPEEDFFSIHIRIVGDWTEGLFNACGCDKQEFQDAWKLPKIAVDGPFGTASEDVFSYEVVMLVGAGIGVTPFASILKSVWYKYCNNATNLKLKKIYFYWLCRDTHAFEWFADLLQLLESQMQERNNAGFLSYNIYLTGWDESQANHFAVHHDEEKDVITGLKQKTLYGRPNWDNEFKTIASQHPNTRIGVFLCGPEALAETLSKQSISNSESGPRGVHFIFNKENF
Sequence of NADPH oxidase 4 (Homo sapiens) (Q9NPH5 whole entry, looked up): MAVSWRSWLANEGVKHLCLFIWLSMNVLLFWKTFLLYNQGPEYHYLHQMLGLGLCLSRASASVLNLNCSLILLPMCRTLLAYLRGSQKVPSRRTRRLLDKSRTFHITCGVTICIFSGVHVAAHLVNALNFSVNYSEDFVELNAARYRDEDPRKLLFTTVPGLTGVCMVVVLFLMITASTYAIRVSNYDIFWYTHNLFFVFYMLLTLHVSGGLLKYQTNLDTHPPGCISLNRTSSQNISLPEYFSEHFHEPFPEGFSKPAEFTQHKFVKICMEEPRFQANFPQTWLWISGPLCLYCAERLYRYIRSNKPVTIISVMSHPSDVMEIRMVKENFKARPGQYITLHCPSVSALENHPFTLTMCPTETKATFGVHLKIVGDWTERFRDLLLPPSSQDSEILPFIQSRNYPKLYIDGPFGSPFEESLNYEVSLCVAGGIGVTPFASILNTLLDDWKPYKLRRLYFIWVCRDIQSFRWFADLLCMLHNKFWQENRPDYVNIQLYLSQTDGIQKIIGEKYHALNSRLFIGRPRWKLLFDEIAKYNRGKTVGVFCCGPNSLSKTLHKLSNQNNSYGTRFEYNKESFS
Sequence of NADPH oxidase 5 (Homo sapiens) (Q96PH1 whole entry, looked up): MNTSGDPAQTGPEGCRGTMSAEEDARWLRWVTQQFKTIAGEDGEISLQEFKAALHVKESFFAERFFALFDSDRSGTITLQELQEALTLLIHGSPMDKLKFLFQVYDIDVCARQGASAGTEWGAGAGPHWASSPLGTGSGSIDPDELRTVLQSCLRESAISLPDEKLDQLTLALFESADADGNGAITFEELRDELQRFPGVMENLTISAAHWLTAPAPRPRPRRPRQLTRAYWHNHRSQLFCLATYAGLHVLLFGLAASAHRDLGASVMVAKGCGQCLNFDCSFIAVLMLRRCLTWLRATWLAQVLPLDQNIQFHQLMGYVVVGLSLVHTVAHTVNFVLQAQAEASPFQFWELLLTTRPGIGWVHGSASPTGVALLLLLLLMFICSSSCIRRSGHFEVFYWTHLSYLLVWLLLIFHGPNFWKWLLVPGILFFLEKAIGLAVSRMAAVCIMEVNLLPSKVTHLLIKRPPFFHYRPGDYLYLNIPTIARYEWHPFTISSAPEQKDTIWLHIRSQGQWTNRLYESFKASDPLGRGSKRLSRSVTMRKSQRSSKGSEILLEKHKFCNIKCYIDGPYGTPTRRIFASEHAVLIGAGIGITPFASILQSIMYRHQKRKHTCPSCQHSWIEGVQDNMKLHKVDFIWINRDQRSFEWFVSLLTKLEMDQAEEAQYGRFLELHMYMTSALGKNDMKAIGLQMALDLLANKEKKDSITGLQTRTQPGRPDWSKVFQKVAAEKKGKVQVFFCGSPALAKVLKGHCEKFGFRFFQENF

As to `[N-]=[N+]=Nc1ccccc1[C@@H]1OC(c2ccc(OCCCO)cc2)=N[C@]1(Cc1ccccc1)C(=O)N1CCOCC1`, the z-score is 0.123 (inactive) in test [1]; 31.8 (active) in test [3]; 32.1 (active) in test [4]; 2.51 (inactive) in [5]; 3.91 (inactive) in [6]; -0.37 in test [7]. For the same compound, the z-score in test [8] is -0.507 (inactive); in [9], -0.36 (inactive); in test [10], -1.77; in test [11] it was -0.539; in test [12], -1.63; in test [13] it was -0.404. Also, the z-score in test [14] was -3; in test [15], -4.17; in test [16], 0.593; in test [17], 2.15 (inactive); in test [18], -1.21; in [19], -1.09. Further, the z-score in [20] was -1.56 (inactive). The same compound showed a composite z-score in test [2] of 0.391.
Regarding `Cc1nc2cc(Br)ccc2c(=O)o1`, the z-score was 0.776 (inactive) in test [1]; 0.252 (inactive) in [3]; 0.0276 (inactive) in test [4]; 0.193 (inactive) in test [5]; -0.509 (inactive) in [6]; 0.472 in test [7]. For the same compound, the z-score is 0.288 (inactive) in test [8]; -0.0246 (inactive) in [9]; 0.256 in test [10]; 0.504 in [11]; 0.703 in [12]; 0.368 in [13]. Also, the z-score is 0.729 in test [14]; 0.834 in test [15]; 1.37 in test [16]; 0.499 (inactive) in test [17]; 0.649 in [18]; 0.392 in test [19]. Further, the z-score in test [20] was 0.235 (inactive). The composite z-score in test [2] is 0.442.
Regarding `CC1CC/C=C\[C@H]2OC34C=CCN(C(C)(C)C)C(=O)[C@H]3N(C(C)CO)C(=O)[C@@H]4C2C(=O)O1` (stereo not given in full), the z-score is -0.265 (inactive) in test [1]; 1.42 (inactive) in test [3]; 0.576 (inactive) in test [4]; 0.545 (inactive) in test [5]; 0.355 (inactive) in test [6]; 0.021 in test [7]. Further, the z-score in [8] is 0.499 (inactive); in test [9] it was -0.812 (inactive); in test [10], 1.65; in [11], 0.593; in test [12], -0.691; in test [13], 0.292. For the same compound, the z-score in [14] was 0.771; in test [15], -0.192; in test [16], -0.0168; in [17] it was -0.43 (inactive); in test [18] it was -0.164; in [19] it was -0.726. Also, the z-score in test [20] is -0.388 (inactive). For the same compound, the composite z-score in test [2] is -0.0984.
In the case of `C[N+](C)(C)CCCCNC(=O)[C@H]1C[C@H]2C(=O)N3CCC[C@H]3C(=O)N2[C@H]1c1cccc(OCCO)c1`, the z-score in [1] is 0.364 (inactive); in [3], 3.34 (inactive); in [4] it was 0.503 (inactive); in test [5], -0.78 (inactive); in test [6], 0.277 (inactive); in [7], -0.555. The z-score in test [8] is -1.52 (inactive); in [9], 0.00366 (inactive); in test [10], -1.41; in test [11], -0.591; in [12], -0.682; in test [13] it was -0.545. Also, the z-score in test [14] is 0.129; in test [15], 0.157; in [16], -0.901; in test [17] it was -0.186 (inactive); in [18] it was -0.0988; in test [19], -0.193. Moreover, the z-score in test [20] was -0.699 (inactive). Also, in test [2], the composite z-score was found to be 0.0861.
As for `COc1ccc(CCNC(=O)[C@@H]2c3ccccc3C(=O)N(Cc3ccccc3Cl)[C@H]2c2ccc(CO)cc2)cc1`, the z-score in test [1] is -0.497 (inactive); in [3], 3.59 (inactive); in test [4], 0.474 (inactive); in test [5], 0.209 (inactive); in test [6], -0.11 (inactive); in test [7], -0.144. Also, the z-score was -3.49 (inactive) in [8]; 0.151 (inactive) in test [9]; -2.46 in test [10]; 1.37 in [11]; 0.789 in test [12]; 0.332 in test [13]. In addition, the z-score is -0.897 in [14]; -0.474 in test [15]; 1.64 in test [16]; 0.716 (inactive) in test [17]; -0.0929 in test [18]; 1.42 in test [19]. For the same compound, the z-score in [20] was 1.22 (inactive). This compound had a composite z-score in test [2] of -0.0999.

(Values after PubChem BioAssay.)
